Reference: PubChem BioAssay (NCATS)
Inconclusive results are not listed. A call without a number means that no potency is given here. Values without a mark were called inactive. Activity calls are given as the source filed them. The call rests on the fitted dose curve; in most records, active means well fitted inhibition curve with a large enough effect; inconclusive means small, poorly fitted or top-dose-only effect; inactive means flat fitted curve, though single readings scatter.

Legend:
[1] = qHTS profiling for inhibitors of Plasmodium falciparum proliferation (AID 504749); further: nearly all actives have a fitted effect of over 60% in size; conditions: P. falciparum in erythrocytes, SYBR Green DNA, 72 h
Outline: (§1)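 Each compound contacts P. falciparum-infected red blood cells for 72 h at 37 C; lysis buffer (Tris, EDTA, saponin, Triton X, SYBR Green I) is added and fluorescence measured next morning; values normalized to controls.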

[2] = system: 3D7; assay: as above; conditions: P. falciparum in erythrocytes, SYBR Green DNA, 72 h; series mostly up to 28.7 µM
Outline: as §1

[3] = system: 7G8; assay: as above; conditions: P. falciparum in erythrocytes, SYBR Green DNA, 72 h; series mostly up to 28.7 µM
Outline: as §1

[4] = system: AA1029; assay: as above; conditions: P. falciparum in erythrocytes, SYBR Green DNA, 72 h; series mostly up to 28.7 µM
Outline: as §1

[5] = system: AS120; assay: as above; conditions: P. falciparum in erythrocytes, SYBR Green DNA, 72 h; series mostly up to 28.7 µM
Outline: as §1

[6] = system: ATS189; assay: as above; conditions: P. falciparum in erythrocytes, SYBR Green DNA, 72 h; series mostly up to 28.7 µM
Outline: as §1

[7] = system: ATS95; assay: as above; conditions: P. falciparum in erythrocytes, SYBR Green DNA, 72 h; series mostly up to 28.7 µM
Outline: as §1

[8] = system: C2A; assay: as above; conditions: P. falciparum in erythrocytes, SYBR Green DNA, 72 h; series mostly up to 28.7 µM
Outline: as §1

[9] = system: CP185; assay: as above; conditions: P. falciparum in erythrocytes, SYBR Green DNA, 72 h; series mostly up to 28.7 µM
Outline: as §1

[10] = at 28.7 µM (top of the series), parasite line A
[11] = at 28.7 µM (top of the series), parasite line B
[12] = at 12.8 µM (top of the series), parasite line A
[13] = at 12.8 µM (top of the series), parasite line B
Potency means the concentration at half of the fitted maximal effect.

NC(=S)N/N=C/c1cccnc1
activity, negative = inhibition [1, 10]: 13.2%
activity, negative = inhibition [1, 11]: 8.73%
Potency [2]: inactive
Potency [3]: inactive
Potency [4]: inactive
Potency [5]: inactive
Potency [6]: inactive
Potency [7]: inactive
Potency [8]: inactive
Potency [9]: inactive

O=C(c1ccc(F)cc1)C1CCN(CCn2c(=S)[nH]c3ccccc3c2=O)CC1
Potency ([1]; parasite line A): 5.01 µM (active)
Potency ([1]; parasite line B): 10 µM (active)
Potency [2]: 11.2 µM (active)
Potency [3]: 2.24 µM (active)
Potency [4]: 4.47 µM (active)
Potency [5]: 2.82 µM (active)
Potency [6]: 6.31 µM (active)
Potency [7]: 5.01 µM (active)
Potency [8]: 10 µM (active)
Potency [9]: 7.94 µM (active)

Oc1ccccc1C=NCc1ccccc1
activity, negative = inhibition [1, 10]: 2.18%
activity, negative = inhibition [1, 11]: -16.9%
Potency [2]: inactive
Potency [3]: inactive
Potency [4]: inactive
Potency [5]: inactive
Potency [6]: inactive
Potency [7]: inactive
Potency [8]: inactive
Potency [9]: inactive

NC(N)=NN=C(/C=C/c1ccc([N+](=O)[O-])o1)/C=C/c1ccc([N+](=O)[O-])o1
Potency ([1]; parasite line A): 7.08 µM (active)
Potency ([1]; parasite line B): 10 µM (active)
Potency [2]: 2.24 µM (active)
Potency [3]: 2.24 µM (active)
Potency [4]: 10 µM (active)
Potency [5]: 11.2 µM (active)
Potency [7]: 10 µM (active)
Potency [8]: 12.6 µM (active)

NCCNC(=O)c1ccc(Cl)cn1
activity, negative = inhibition [1, 10]: -3.24%
activity, negative = inhibition [1, 11]: -5.67%
Potency [2]: inactive
Potency [3]: inactive
Potency [4]: inactive
Potency [5]: inactive
Potency [6]: inactive
Potency [7]: inactive
Potency [8]: inactive
Potency [9]: inactive

COc1cc(O)c(C(=O)c2ccccc2)cc1S(=O)(=O)O
activity, negative = inhibition [1, 10]: -0.769%
activity, negative = inhibition [1, 11]: 4.93%
Potency [2]: inactive
Potency [3]: 11.2 µM (active)
Potency [4]: inactive
Potency [5]: inactive
Potency [7]: inactive
Potency [8]: inactive
Potency [9]: inactive

CCOC(=O)[C@H](CCc1ccccc1)N[C@@H](C)C(=O)N1[C@H](C(=O)O)C[C@H]2CCCC[C@@H]21
activity, negative = inhibition [1, 10]: 8.44%
activity, negative = inhibition [1, 11]: 4.83%
Potency [2]: inactive
Potency [3]: inactive
Potency [4]: inactive
Potency [5]: inactive
Potency [6]: inactive
Potency [7]: inactive
Potency [8]: inactive
Potency [9]: inactive

COc1cc(C(=S)N2CCOCC2)ccc1O
activity, negative = inhibition [1, 10]: 1.83%
activity, negative = inhibition [1, 11]: -2.75%
Potency [2]: inactive
Potency [3]: inactive
Potency [4]: inactive
Potency [5]: inactive
Potency [6]: inactive
Potency [7]: inactive
Potency [8]: inactive
Potency [9]: inactive

CC(=O)Oc1ccc(C)cc1
activity, negative = inhibition [1, 10]: 9.31%
activity, negative = inhibition [1, 11]: 10.5%
Potency [2]: inactive
Potency [3]: inactive
Potency [4]: inactive
Potency [5]: inactive
Potency [6]: inactive
Potency [7]: inactive
Potency [8]: inactive
Potency [9]: inactive

CCOc1ccc(NC(C)=O)cc1
activity, negative = inhibition [1, 10]: -9.23%
activity, negative = inhibition [1, 11]: 8.77%
Potency [2]: inactive
Potency [3]: inactive
Potency [4]: inactive
Potency [5]: inactive
Potency [6]: inactive
Potency [7]: inactive
Potency [8]: inactive
Potency [9]: inactive

CN1CCN(c2cc3c(cc2F)c(=O)c(C(=O)O)cn3-c2ccc(F)cc2)CC1
activity, negative = inhibition [1, 10]: -21.3%
activity, negative = inhibition [1, 11]: -17.5%
Potency [2]: inactive
Potency [3]: inactive
Potency [4]: inactive
Potency [6]: inactive
Potency [7]: inactive
Potency [8]: inactive
Potency [9]: inactive

N/C(=N\N=C\c1ccc(Cl)cc1)N/N=C/c1ccc(Cl)cc1
Potency ([1]; parasite line A): 3.16 µM (active)
Potency ([1]; parasite line B): 5.01 µM (active)
Potency [2]: 3.98 µM (active)
Potency [3]: 2.82 µM (active)
Potency [5]: 5.01 µM (active)
Potency [7]: 8.91 µM (active)
Potency [8]: 8.91 µM (active)

CN1CCN(CCC(=O)N2c3ccccc3Sc3ccc(C(F)(F)F)cc32)CC1
activity, negative = inhibition [1, 10]: 8.92%
activity, negative = inhibition [1, 11]: -2.7%
Potency [2]: inactive
Potency [3]: 10 µM (active)
Potency [5]: inactive
Potency [7]: inactive
Potency [8]: inactive

CCC1Nc2cc(Cl)c(S(N)(=O)=O)cc2S(=O)(=O)N1 (stereo not drawn)
activity, negative = inhibition [1, 10]: 11%
activity, negative = inhibition [1, 11]: 6.74%
Potency [2]: inactive
Potency [3]: inactive
Potency [4]: inactive
Potency [5]: inactive
Potency [6]: inactive
Potency [7]: inactive
Potency [8]: inactive
Potency [9]: inactive

CC(C)Cc1ccc(CC(=O)O)cc1
activity, negative = inhibition [1, 10]: 5.78%
activity, negative = inhibition [1, 11]: 6.05%
Potency [2]: inactive
Potency [3]: inactive
Potency [4]: inactive
Potency [5]: inactive
Potency [6]: inactive
Potency [7]: inactive
Potency [8]: inactive
Potency [9]: inactive

c1ccc(-c2nc[nH]c2-c2ccccc2)cc1
activity, negative = inhibition [1, 10]: 7.29%
activity, negative = inhibition [1, 11]: -4.58%
Potency [2]: inactive
Potency [3]: inactive
Potency [4]: inactive
Potency [5]: inactive
Potency [6]: inactive
Potency [7]: inactive
Potency [8]: inactive
Potency [9]: inactive

CCCCN=C(N)N=C(N)N
activity, negative = inhibition [1, 10]: -1.88%
activity, negative = inhibition [1, 11]: 0.415%
Potency [2]: inactive
Potency [3]: inactive
Potency [4]: inactive
Potency [5]: inactive
Potency [6]: inactive
Potency [7]: inactive
Potency [8]: inactive
Potency [9]: inactive

NCc1ccccc1Sc1ccccc1CO
activity, negative = inhibition [1, 10]: 10.7%
activity, negative = inhibition [1, 11]: -5.68%
Potency [2]: inactive
Potency [3]: 11.2 µM (active)
Potency [6]: inactive
Potency [8]: inactive
Potency [9]: inactive

NCCNc1cccc2ccccc12
activity, negative = inhibition [1, 10]: -9.01%
activity, negative = inhibition [1, 11]: 2.1%
Potency [2]: inactive
Potency [4]: inactive
Potency [5]: inactive
Potency [6]: inactive
Potency [7]: inactive
Potency [8]: inactive
Potency [9]: inactive

COc1ccc(C(Cl)=C(c2ccc(OC)cc2)c2ccc(OC)cc2)cc1
Potency ([1]; parasite line A): 3.98 µM (active)
Potency ([1]; parasite line B): 3.98 µM (active)
Potency [4]: 6.31 µM (active)
Potency [5]: 3.55 µM (active)
Potency [6]: 2.82 µM (active)
Potency [7]: 11.2 µM (active)
Potency [8]: 3.98 µM (active)

CN(C)CCN1C(=O)c2ccccc2N(C)c2ccccc21
activity, negative = inhibition [1, 10]: -2.77%
activity, negative = inhibition [1, 11]: 8.88%
Potency [2]: inactive
Potency [8]: inactive

COc1ccc2c(c1)c1c3n2CCN(C)C3=NCC1
activity, negative = inhibition [1, 10]: -3.91%
activity, negative = inhibition [1, 11]: 11.3%
Potency [2]: inactive
Potency [4]: inactive
Potency [5]: inactive
Potency [6]: inactive
Potency [7]: inactive
Potency [8]: inactive
Potency [9]: inactive

C#C[C@]1(OC(C)=O)CC[C@H]2[C@@H]3CCC4=C/C(=N/O)CC[C@@H]4[C@H]3CC[C@@]21CC
activity, negative = inhibition [1, 10]: -6.98%
activity, negative = inhibition [1, 11]: -15.6%
Potency [2]: inactive
Potency [4]: inactive
Potency [5]: inactive
Potency [6]: inactive
Potency [7]: inactive
Potency [8]: inactive
Potency [9]: inactive

CCC(CC)(CC(=O)Nc1cccc(/C=C/c2nc(C3CCC3)cs2)c1)C(=O)O
activity, negative = inhibition [1, 10]: -2.66%
activity, negative = inhibition [1, 11]: -0.894%
Potency [2]: inactive
Potency [4]: inactive
Potency [5]: inactive
Potency [6]: inactive
Potency [7]: inactive
Potency [8]: inactive
Potency [9]: inactive

CCN(CC)CCOC(=O)C1(c2ccccc2)CCCC1
activity, negative = inhibition [1, 10]: -50.7%
activity, negative = inhibition [1, 11]: -32%
Potency [4]: 0.01 µM (active)
Potency [5]: inactive
Potency [6]: inactive
Potency [7]: inactive
Potency [8]: inactive
Potency [9]: 11.2 µM (active)

C=C[C@@]1(C)CC(=O)[C@]2(O)[C@@]3(C)[C@@H](O)CCC(C)(C)[C@@H]3[C@H](O)[C@H](OC(C)=O)[C@@]2(C)O1
activity, negative = inhibition [1, 10]: -7.28%
activity, negative = inhibition [1, 11]: 2.74%
Potency [2]: inactive
Potency [4]: inactive
Potency [5]: inactive
Potency [6]: inactive
Potency [7]: inactive
Potency [8]: inactive
Potency [9]: inactive

CCCCC(CC)COC(=O)/C=C/c1ccc(OC)cc1 (stereo not drawn)
activity, negative = inhibition [1, 10]: 10.4%
activity, negative = inhibition [1, 11]: 11.8%
Potency [2]: inactive
Potency [4]: inactive
Potency [5]: inactive
Potency [6]: inactive
Potency [7]: inactive
Potency [8]: inactive
Potency [9]: inactive

CCCCNc1ccc(C(=O)OCCOCCOCCOCCOCCOCCOCCOCCOCCOC)cc1
activity, negative = inhibition [1, 12]: -21.5%
activity, negative = inhibition [1, 13]: -9.92%
Potency [2]: inactive
Potency [4]: inactive
Potency [5]: inactive
Potency [6]: inactive
Potency [7]: inactive
Potency [8]: inactive
Potency [9]: inactive

O=C1C(O)=C(O)C(=O)C(O)=C1O
activity, negative = inhibition [1, 10]: 5.3%
activity, negative = inhibition [1, 11]: 12.3%
Potency [4]: inactive
Potency [5]: inactive
Potency [6]: inactive
Potency [7]: inactive
Potency [8]: inactive
Potency [9]: inactive

CCOC(=O)C(C#N)=C(c1ccccc1)c1ccccc1
activity, negative = inhibition [1, 10]: 12.2%
activity, negative = inhibition [1, 11]: -2.15%
Potency [2]: inactive
Potency [4]: inactive
Potency [5]: inactive
Potency [6]: inactive
Potency [7]: inactive
Potency [8]: inactive
Potency [9]: inactive

CCCCc1cc2ccccc2c(OCCN(C)C)n1
activity, negative = inhibition [1, 12]: 8.06%
activity, negative = inhibition [1, 13]: 4.66%
Potency [2]: inactive
Potency [4]: inactive
Potency [5]: inactive
Potency [6]: inactive
Potency [7]: inactive
Potency [8]: inactive
Potency [9]: inactive

CCN(CC)CCOc1ccccc1C(=O)CCc1ccccc1
activity, negative = inhibition [1, 10]: 2.97%
activity, negative = inhibition [1, 11]: -13.2%
Potency [2]: inactive
Potency [8]: inactive

CN1CCC(OC(c2ccccc2)c2ccccc2)CC1
activity, negative = inhibition [1, 12]: -11.2%
activity, negative = inhibition [1, 13]: -2.27%
Potency [2]: inactive
Potency [4]: 2.51 µM (active)
Potency [8]: inactive

NS(=O)(=O)Cc1noc2ccccc12
activity, negative = inhibition [1, 10]: 6.43%
activity, negative = inhibition [1, 11]: 4.66%
Potency [2]: inactive
Potency [4]: inactive
Potency [5]: inactive
Potency [6]: inactive
Potency [7]: inactive
Potency [8]: inactive
Potency [9]: inactive
